Caspase-1 inhib = caspase-1 (human) inhibition, allosteric or competitive; hit rate 0.03% among 75,000; Potency, µM (series often up to 57.5 µM), without a hit: at the top dose activity change, negative = inhibition, usual class: inhibitors; P29466; AID 900; Caspase-1 enzyme, Ac-WEHD-AFC fluorogenic rate;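 note: plate controls were vehicle for no effect and no substrate for full effect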
ALOX15B inhib = inhibitors of human 15-lipoxygenase 2 (ALOX15B); O15296; purified 15hLO-2, xylenol orange hydroperoxide absorbance; Potency, µM (series often up to 57.1 µM), without a hit: top-dose activity change, negative = inhibition, hits mostly inhibitors; hit rate 0.56% among 110,000; AID 881; note: % is set by controls: 0 for no effect and ±100 for the full control effect; nearly all actives have a fitted effect of over 60% in size
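Purified human 15hLO-2 (50 nM) preincubated 15 min with compound, then 45 uM arachidonic acid for 90 min at RT in 25 mM Hepes pH 7.5, 0.01% Triton X-100. Hydroperoxide detected by Fe-xylenol orange; 573/405 nm absorbance ratio.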
ALOX15 inhib = blocks human 15-lipoxygenase activity | purified 15hLO-1, xylenol orange hydroperoxide absorbance | P16050 | hit rate 1.4% among 74,000 | Potency, µM (doses to about 57.1 µM), for the others: top-dose activity change, negative = inhibition, usual class: inhibitors; note: % is set by controls: 0 for no effect and ±100 for the full control effect; nearly all actives have a fitted effect of over 55% in size
Target sequence (P16050 whole entry, looked up): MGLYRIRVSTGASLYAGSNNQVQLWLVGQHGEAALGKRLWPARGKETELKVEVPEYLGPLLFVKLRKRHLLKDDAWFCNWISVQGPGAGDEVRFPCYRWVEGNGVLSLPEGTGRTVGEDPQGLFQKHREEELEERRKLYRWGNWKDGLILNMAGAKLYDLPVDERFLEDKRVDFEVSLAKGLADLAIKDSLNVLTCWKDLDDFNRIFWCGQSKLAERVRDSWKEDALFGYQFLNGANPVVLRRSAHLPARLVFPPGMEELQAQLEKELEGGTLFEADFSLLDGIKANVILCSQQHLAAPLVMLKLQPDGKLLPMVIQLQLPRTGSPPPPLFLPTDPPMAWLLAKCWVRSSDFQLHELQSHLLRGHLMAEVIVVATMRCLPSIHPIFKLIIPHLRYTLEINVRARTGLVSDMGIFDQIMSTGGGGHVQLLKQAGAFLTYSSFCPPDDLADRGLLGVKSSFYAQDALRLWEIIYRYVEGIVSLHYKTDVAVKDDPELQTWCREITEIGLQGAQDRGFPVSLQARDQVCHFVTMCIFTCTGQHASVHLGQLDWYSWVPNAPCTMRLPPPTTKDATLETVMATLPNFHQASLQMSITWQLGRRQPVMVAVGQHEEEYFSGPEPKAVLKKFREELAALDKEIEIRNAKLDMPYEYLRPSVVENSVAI
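40 nM 15hLO-1 + cpd, 15 min RT; start w/ 50 uM AA (final), 6 min RT; stop/detect w/ 200 uM XO + 300 uM Fe(II) in 50 mM H2SO4, 30 min; A573/A405. Buffer 25 mM Hepes pH 7.5, 0.01% Triton X-100. No-enzyme wells as negative control.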
HEK293 cAMP ctrl = raises cAMP in parental HEK293 cells, TSHR agonist counter-screen; parental HEK293 CNG cAMP sensor, membrane potential fluorescence; AID 938; hit rate 2.5% among 73,000; Potency, µM (highest dose often 57.1 µM), for the others: top-dose activation, usual class: activators; note: % of control where 0% means no effect; nearly all actives have a fitted effect of over 55% in size
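Parental HEK 293 cells stably expressing a cAMP-gated CNG channel were loaded with membrane potential dye containing 100 uM RO 20-1724 for 60 min. Compound added for 30 min; depolarization read as fluorescence intensity at 590 nm.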
Caspase-7 inhib = blocks human caspase-7 allosterically or competitively. P55210. recombinant caspase-7, Ac-DEVD-AFC fluorescence rate. Potency, µM (top dose mostly 57.5 µM), inactives show at the highest dose activity change, negative = inhibition, hits mostly inhibitors. hit rate 0.02% among 75,000; active = well fitted inhibition curve with a large enough effect in the main read-out, with a control signal flat, not every such curve was filed as active; inconclusive = small, poorly fitted or top-dose-only effect, or a change in a side signal; note: % of control where 0% means no effect
TSHR ag = activates the human thyroid stimulating hormone receptor; P16473; HEK293-CNG-TSHR cells (CNG channel as cAMP sensor), membrane potential dye, cAMP; Potency, µM (titrated, usually from 57.1 µM), inactives show at the top dose activation, hits mostly activators; hit rate 0.48% among 73,000; active = well fitted activation curve with a large enough effect in the main read-out, with a control signal flat, not every such curve was filed as active; inconclusive = small, poorly fitted or top-dose-only effect, or a change in a side signal; inactive = no such curve, though single readings can be large or run the other way; % of control where 0% means no effect;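 note: the control signal comes from parental cells without the receptor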
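HEK 293 cells stably expressing TSHR and a cAMP-gated CNG channel; parental CNG-only cells as counterscreen. Cells preloaded 60 min with membrane potential dye plus 100 uM RO 20-1724, then compound 30 min; fluorescence read at 590 nm.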
Starred values were filed as active, the others as inactive; ? = inconclusive; · = not tested or not shown; ! = repeats disagree; [ ] = another dose, or the depositor's remark. In the library only some 3% were active in any assay of this set; here they are far more common. Unless noted, calls come from the whole dose curve; as a rule, active = well fitted curve in the direction sought with a large enough effect; inconclusive = small, poorly fitted or top-dose-only effect, or another doubt; inactive = no such curve, though single readings can be large; an effect the other way counts as inactive or inconclusive. Potency is the fitted concentration of half-maximal effect.

SMILES | Caspase-1 inhib | ALOX15B inhib | ALOX15 inhib | HEK293 cAMP ctrl | Caspase-7 inhib | TSHR ag
C[C@@H]1CCC/C=C\[C@H]2C[C@H](O)C[C@@H]2[C@H](O)/C=C\C(=O)O1 | · | · | · | -5% | · | -8%
CN(C)c1ccc2c(c1)N=C(c1ccco1)OP2(=S)N1CCOCC1 (centres undefined) | -2% | -23% | ? | 25% | -1% | 16µM*
O=C(O)/C=C\c1ccc[c]([Sb](=[O])([OH])[OH])c1 | -6%[11.5 µM] | 38%[11.4 µM] | -26%[11.4 µM] | 0%[11.4 µM] | -3%[11.5 µM] | -7%[11.4 µM]
O=C1C=CC(=O)C(Cl)=C1 | · | 11µM* | · | · | · | ·
CCn1nc(-c2ccccc2)nc2c(=O)n(C)c(=O)nc1-2 | 0.79µM* | · | -12% | -5% | ? | -21%
C[C@@H]1O[C@@H](O[C@H]2C[C@@H](O)[C@]3(CO)[C@@H]4[C@@H](O)C[C@]5(C)[C@H]([C@@H]6COC(=O)C6)CC[C@@]5(O)[C@H]4CC[C@@]3(O)C2)[C@H](O)[C@H](O)[C@@H]1O | 1% | -5% | -4% | 25µM* | 1% | ?
CCNC(=O)[C@@H]1O[C@@H](n2cnc3c(N)ncnc32)[C@H](O)[C@H]1O | 1% | 10% | -12%[25.6 µM] | 0.16µM* | 1% | ?
CCCCN1C(=O)NC(=O)C2(Cc3c(nc4c(C)cccn4c3=O)N3CCc4ccccc4C32)C1=O (centres undefined) | -1% | 1%[2.29 µM] | 6% | 12% | -1% | 24%
CCN1C[C@@]2(C)CC[C@H](O)[C@@]34[C@@H]5C[C@H]6[C@H](O)[C@@H]5[C@](O)(C[C@@H]6OC)[C@H](C[C@@H]23)[C@H]14 | · | · | · | 1% | · | 1%
[CH3][Hg][Cl] | 1% | -25% | 16µM* | -28% | 1% | ?
COC(=O)C(O)(c1ccc(N(C)S(=O)(=O)c2ccccc2)cc1)C(F)(F)F (centres undefined) | -2% | 3% | -21% | ? | -3% | ?
COC(=O)C(O)(c1ccc(NC(=S)NC(=O)c2ccccc2)cc1)C(F)(F)F (centres undefined) | · | 16µM* | · | · | · | ·
COc1ccccc1OCCCn1cc(C(=O)c2ccco2)c2ccccc21 | -5% | -5% | -19% | 32µM* | -1% | ?
CC(C)CN(CC(C)C)c1ccc(C=C2C(=O)NC(=S)NC2=O)cc1[N+](=O)[O-] | · | 10µM* | · | · | · | ·
COc1ccc2c(c1OC)C(=O)O[C@H]2[C@H]1c2cc3c(cc2CCN1C)OCO3 | -4%[25.7 µM] | 4%[25.6 µM] | 9%[25.6 µM] | 13µM*! | -2%[25.7 µM] | ?
CN1CCc2cc3c(cc2C1C1OC(=O)c2c1ccc1c2OCO1)OCO3 (centres undefined) | -5% | 6% | 1%[25.6 µM] | · | -2% | ·
NNc1c(C(N)=O)c2c(N)ncnc2n1[C@@H]1O[C@H](CO)[C@@H](O)[C@@H]1O | · | · | · | -6%[11.4 µM] | · | 2%[11.4 µM]
CS(=O)(=O)O[C@H]1CN2CCC1CC2 | 0%[11.5 µM] | -6%[11.4 µM] | 0%[11.4 µM] | 18%[11.4 µM] | 0%[11.5 µM] | 9%[11.4 µM]
O=c1cccc2n1C[C@@H]1C[C@H]2CN2CCCC[C@H]12 | · | · | · | -10% | · | -8%
COC(=O)[C@]1(C)CC[C@@]2(C)CC[C@@]3(C)C4=CC=C5C(=CC(=O)C(O)=C5C)[C@@]4(C)CC[C@@]3(C)C2C1 (some centres undefined) | 2% | 4µM* | 2µM* | · | -3% | ·
C[C@@H](CO)NC(=O)[C@H]1C=C2c3cccc4[nH]cc(c34)C[C@H]2N(C)C1 | · | · | · | -1% | · | -2%
COc1ccc2c(c[n+](C)c3c4cc5c(cc4ccc23)OCO5)c1OC | 4% | 13µM* | ? | -35% | -1% | ?
COc1cc2c(cc1OC)[C@]13CCN4CC5=CCO[C@@H]6CC(=O)N2[C@@H]1[C@H]6[C@@H]5C[C@H]43 | · | · | · | 8% | · | 5%
Cc1c([C@@H](C)[C@H]2NC[C@H](C)C[C@@H]2O)ccc2c1C[C@@H]1[C@H]2CC=C2C[C@@H](O)CC[C@@]21C | 2%[11.5 µM] | -4%[11.4 µM] | 31%[11.4 µM] | 0%[11.4 µM] | -2%[11.5 µM] | 5%[11.4 µM]
Cc1nn(Cc2ccccc2Cl)c(Cl)c1C(=O)OCC(=O)NCc1ccco1 | -4% | -3% | -7% | 25µM* | -1% | ?
SMILES | Caspase-1 inhib | ALOX15B inhib | ALOX15 inhib | HEK293 cAMP ctrl | Caspase-7 inhib | TSHR ag
COc1ccc2c3c1O[C@@H]1C(=O)CC[C@@]4(O)[C@@H](C2)N(CC2CC2)CC[C@]314 | -2% | 4% | -5% | ? | 0% | ?
O=Nc1ccc(Nc2ccccc2)cc1 | -3% | ? | -21% | -21% | 3% | ?
Nc1ccc(Cl)cc1N | -3% | 4% | ? | -5% | -2% | ?
Nc1c(C(=O)Nc2ccc([As](=O)(O)O)cc2)cnc2nnnn12 | -2%[11.5 µM] | -4%[11.4 µM] | 11%[11.4 µM] | -5%[11.4 µM] | 0%[11.5 µM] | -2%[11.4 µM]
CCCCN1C(=O)NC(=O)C2(Cc3c(nc4ccccn4c3=O)N3CCc4ccccc4C32)C1=O (centres undefined) | -5% | -15% | 20µM* | 22% | -3% | 26%
c1cc(CCN2CCCCC2)ccn1 | 2%[11.5 µM] | 2%[11.4 µM] | -4%[11.4 µM] | 2%[11.4 µM] | 0%[11.5 µM] | -5%[11.4 µM]
O=C(O)C[C@H]1NCc2cc3ccccc3nc21 | -1%[11.5 µM] | -12%[11.4 µM] | 1%[11.4 µM] | 16%[11.4 µM] | 0%[11.5 µM] | -3%[11.4 µM]
CCCC[C@@H]1C[C@H]1C(NP(=O)(c1ccccc1)c1ccccc1)c1ccc(Cl)cc1 (some centres undefined) | · | · | · | 2.5µM* | · | ?
N=C(N)SCc1ccc(Cl)c2ccccc12 (tested in a mixture with another compound) | 3%[11.5 µM] | 7%[11.4 µM] | 29%[11.4 µM] | 17%[11.4 µM] | -3%[11.5 µM] | 14%[11.4 µM]
Nc1ncnc2c1ncn2[C@@H]1O[C@@H](COP(=O)(O)CP(=O)(O)OP(=O)(O)O)[C@H](O)[C@@H]1O | 2% | -13% | 9% | ? | 1% | ?
CN1C[C@H](C(=O)N[C@]2(C)O[C@@]3(O)[C@H]4CCCN4C(=O)[C@H](Cc4ccccc4)N3C2=O)C[C@H]2c3cccc4[nH]cc(c34)C[C@@H]21 | 0% | 1% | 13µM* | -25% | -2% | -12%
CC(C)(C)c1cc(C#N)cc(Br)c1OP(=O)(Oc1c(Br)cc(C#N)cc1C(C)(C)C)c1ccccc1 | 0%[11.5 µM] | -11%[11.4 µM] | -10%[11.4 µM] | 0%[11.4 µM] | 3%[11.5 µM] | 8%[11.4 µM]
O=c1c2ccccc2[se]n1-c1ccccc1 | 0% | 0.63µM* | 0.4µM* | -8%[25.6 µM] | 0% | -14%[25.6 µM]
CN1C[C@H](C(=O)N[C@@]2(C)O[C@@]3(O)[C@H]4CCCN4C(=O)[C@@H](Cc4ccccc4)N3C2=O)C=C2c3cccc4[nH]cc(c34)C[C@@H]21 | -16%[11.5 µM] | -7%[11.4 µM] | -16%[11.4 µM] | 1%[11.4 µM] | -26%[11.5 µM] | -2%[11.4 µM]
CN(C)Cc1c[nH]c2ccccc12 | 1% | -2% | 3%[25.6 µM] | -1% | 2% | 16µM*!
C=CC1CC=CCC1 (centres undefined) | -3% | 2% | 32µM* | 29% | -3% | 5%
CC(=O)N1C[C@@H]2C[C@H](C1)c1cccc(=O)n1C2 | · | · | · | 1% | · | 3%
O=C1C(Cl)=C(N2CCCCCC2)C(=O)N1c1ccccc1 | -7% | -15% | 5µM* | ? | -11% | ?
CCCCC/C=C\C/C=C\C/C=C\C/C=C\CCCC(=O)Nc1ccc(O)cc1 | -5% | -8% | 0.25µM* | 13% | -6% | -4%
O=C(c1ccco1)c1cn(Cc2ccc(Cl)cc2)c2ccccc12 | · | 15% | · | · | · | ·
Cc1nn(CCC#N)c2c1P(=S)(N1CCCC1)OC(c1ccc(F)cc1)=N2 (centres undefined) | 3% | 3% | ? | 27% | -1% | 16µM*
